EWS-Fli inh: blocks EWS/Fli oncoprotein-driven transcription; inhibition, % at 12.6 µM; A673 NR0B1-luciferase reporter, viability-normalised; hit rate 0.67% among 350,000;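 active means mean inhibition of at least 50% after viability correction, with every replicate also passing that limit; inconclusive means mean reaches 50% but only one of two replicates passes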;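 further: firefly luciferase signal divided by Alamar Blue viability fluorescence both relative to DMSO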
PGC1a acetyl inh: modulators of PGC1a acetylation. hit rate 0.17% among 350,000. AID 651687. inhibition, % at 15.6 µM. U2OS PGC1a acetylation, AlphaScreen anti-acetyl-lysine; with virally co-expressed GCN5 acetyltransferase;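 active means every replicate shows inhibition of at least 40%; inconclusive means mean inhibition at least 40% but some replicate below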
LGR2 inh: Drosophila LGR2 receptor signaling inhibition. hit rate 0.35% among 380,000. HEK293 LGR2, CRE-luciferase, bursicon-stimulated, 4 h. inhibition, % at 9.99 µM;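 active means drop in luminescence signal, shown as inhibition above about 50% in the replicate tests, limit read from the data, passing the limit was not always enough; inconclusive means probably only some replicates passing the limit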;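 further: agonist challenge used bursicon conditioned medium at about half maximal strength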
SIRT5 inh: blocks human SIRT5 desuccinylation of peptide. Q9NXA8. Purified SirT5, succinyl-peptide AMC, trypsin-coupled fluorescence. inhibition, % at 15 µM. hit rate 1.1% among 330,000. AID 652115; in the data active means inhibition above about 15%; inconclusive means no clear call, values can overlap the other calls
Target sequence (Q9NXA8 whole entry, looked up): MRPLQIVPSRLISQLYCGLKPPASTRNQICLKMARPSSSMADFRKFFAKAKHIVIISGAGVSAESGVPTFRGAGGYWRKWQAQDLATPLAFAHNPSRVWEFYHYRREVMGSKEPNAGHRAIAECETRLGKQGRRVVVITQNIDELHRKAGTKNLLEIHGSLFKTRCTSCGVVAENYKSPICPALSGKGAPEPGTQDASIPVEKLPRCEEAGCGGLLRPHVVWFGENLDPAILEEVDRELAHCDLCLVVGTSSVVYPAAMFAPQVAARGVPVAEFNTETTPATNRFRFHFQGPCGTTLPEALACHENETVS
PAX8 reporter: inhibitors of PAX8 transcriptional activity in RMG-I cells; RMG-I TPO-luciferase reporter, SteadyGlo, 24 h; inhibition, % at 12.6 µM; hit rate 1.2% among 360,000; AID 652154;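 active means mean replicate inhibition at least 60% with every replicate also reaching 60%; inconclusive means only one of the two criteria is met; inactive means mean below 60% and not all replicates reaching 60%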;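 further: luciferase light reporting Pax8 driven TPO promoter activity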
rRNA inh HTS: selective bacterial rRNA inhibition in E. coli | AID 720706 | GFP signal change (wild-type ribosome), % (no concentration beside the values) | E. coli WT GFP vs humanized-ribosome RFP mutants, fluorescence, 24 h; hits give low values; DMSO median 0, no signal -100 | hit rate 1.6% among 350,000;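 active means significant combined selectivity score with lowered wild-type GFP, culture density cut under 30%, mutant RFP and density less affected; inactive means any of these conditions unmet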
Numbers stand for hits; . = inactive; ? = inconclusive; / = no result given; ! = repeats disagree. The list is not random: actives were taken first. Their share in the collection is about 3.4%.

SMILES | EWS-Fli inh | PGC1a acetyl inh | LGR2 inh | SIRT5 inh | PAX8 reporter | rRNA inh HTS
C[C@@H]1CCCCO[C@H](CN(C)C(=O)Nc2ccc(C(F)(F)F)cc2)[C@H](C)CN([C@@H](C)CO)C(=O)c2cc(NS(=O)(=O)c3ccc(Cl)cc3)ccc2O1 | . | . | . | . | 88.6 | .
Cc1cccc(C(=O)OCC(=O)N2CCN(C(=O)c3ccco3)CC2)c1O | . | . | . | . | . | .
O=C(c1cnn(C(=O)c2ccco2)c1)c1cc(F)ccc1O | . | . | . | . | . | .
COc1ccc(CN(C)C[C@H]2OCCCC[C@@H](C)Oc3ccc(NC(=O)Nc4ccc(F)cc4)cc3C(=O)N([C@H](C)CO)C[C@H]2C)cc1 | 67 | . | . | . | . | .
COc1ccc(CN(C)C[C@H]2OCCCC[C@H](C)Oc3ccc(NC(=O)Nc4cccc5ccccc45)cc3C(=O)N([C@H](C)CO)C[C@H]2C)cc1 | 70 | . | . | . | . | .
CCCn1c(=N)n(CC(O)COc2ccc(C)cc2)c2ccccc21 (stereo not drawn) | . | . | . | . | . | -26
COc1ccc2cc3cc(C(=O)NCCCN4CCc5ccccc5C4)sc3nc2c1 | . | / | . | 18.7 | . | .
COc1cccc(/C=N/NC(=O)c2ccc(N3CCCC3=O)cc2)c1 | . | . | . | . | 96 | -19
COc1ccc2c3c(n(C)c2c1)[C@H](CO)N(C(=O)CN(C)C)CC31CCN(C(=O)C2CCC2)CC1 | . | / | . | / | / | .
COc1ccc(CC(=O)NNC(=S)Nc2ccccc2)cc1Cl | . | . | . | . | . | -27
COc1cc(N/N=C/c2ccc(N(C)C)cc2)ncn1 | . | / | 74 | . | . | .
Cc1cccc(C(=O)Nc2ccc(C(=O)/C=C/c3ccncc3)cc2)c1 | 71 | . | . | . | . | .
CC(C)C#Cc1cnc2c(c1)C(=O)N([C@H](C)CO)C[C@H](C)[C@@H](CN(C)C(=O)c1ccc3c(c1)OCO3)O2 | . | . | . | . | / | .
COc1ccc(S(=O)(=O)N(C)C[C@@H]2OCCCC[C@H](C)Oc3ccc(NS(=O)(=O)c4cccs4)cc3C(=O)N([C@@H](C)CO)C[C@H]2C)cc1 | . | . | . | 18.7 | . | .
Cc1ccc(/C=C2/Sc3ccccc3N(CC(=O)NCC3CCCO3)C2=O)cc1 (stereo not drawn) | / | . | / | / | / | /
O=C(NCc1ccco1)C1CCCN(S(=O)(=O)c2ccc(Br)cc2)C1 (stereo not drawn) | . | . | . | . | 130.8 | .
CN1[C@@H]2Cn3c(ccc(-c4ccccc4)c3=O)[C@H]1[C@@H](C(=O)NC1CCCCC1)[C@@H]2CO | . | / | . | . | 89 | .
C[C@H]1CN([C@@H](C)CO)C(=O)c2cc(NC(=O)Nc3ccc(C(F)(F)F)cc3)ccc2O[C@H]1CN(C)Cc1ccc2c(c1)OCO2 | . | . | . | . | / | .
Cc1ccc(Nc2nc(N)nc(CC#N)n2)cc1 | / | . | / | / | / | /
O=S(=O)(NC(=S)c1ccccc1)c1ccccc1 | . | / | / | . | . | /
O=C1Nc2ccccc2N(C(=O)c2ccc3ccccc3c2)C1c1nc2ccccc2[nH]1 (stereo not drawn) | . | / | . | 16.2 | . | .
C[C@@H]1CN([C@@H](C)CO)S(=O)(=O)c2ccc(C#Cc3ccncc3)cc2O[C@H]1CN(C)C(=O)C1CCCCC1 | . | . | . | . | ? | .
O=S(=O)(NCCC1CC1(Cl)Cl)c1ccc(Cl)cc1 (stereo not drawn) | . | / | . | . | . | -48
C[C@@H]1CN([C@H](C)CO)C(=O)c2c(c3ccccc3n2C)-c2ccccc2CO[C@H]1CN(C)C(=O)[C@@H]1CCCN1C | . | . | . | . | . | .
Cc1cc(N2C(=O)C(O)=C(C(=O)c3cc4ccccc4o3)C2c2ccc(Br)cc2)no1 (stereo not drawn) | / | / | . | 25.1 | . | .
SMILES | EWS-Fli inh | PGC1a acetyl inh | LGR2 inh | SIRT5 inh | PAX8 reporter | rRNA inh HTS
Cn1nc(C(F)(F)F)c2cc(C(=O)Nc3ccc(F)cc3)sc21 | . | / | . | . | . | .
C[C@H]1CN([C@@H](C)CO)C(=O)c2cccc(NC(=O)c3cnccn3)c2O[C@H]1CN(C)C(=O)Nc1ccc(C(F)(F)F)cc1 | . | . | . | . | . | .
C[C@H]1CN([C@@H](C)CO)C(=O)c2cc(C#Cc3ccccn3)cnc2O[C@@H]1CN(C)CC1CCCC1 | . | . | / | / | . | /
Cc1ccc(-c2ccc([C@H]3[C@@H](CO)N4CCCCN(S(=O)(=O)c5ccccc5C)C[C@@H]34)cc2)cc1 | . | . | . | . | . | .
O=C(CCN1C(=O)/C(=C\c2ccco2)SC1=S)Nc1ccc(C(=O)O)c(O)c1 | . | / | . | 57 | . | .
CCOc1ccc(C(=O)N/N=C(\c2ccccc2)c2ccccn2)cc1 | / | 80 | / | / | / | /
CC(=O)O[C@H]1C(=O)[C@@]2(C)[C@H]([C@H](OC(=O)c3ccccc3)[C@]3(O)C[C@H](OC(=O)[C@H](O)C(NC(=O)c4ccccc4)c4ccccc4)C(C)=C1C3(C)C)[C@]1(OC(C)=O)CO[C@@H]1C[C@@H]2O (stereo partly drawn) | 66 | . | . | . | . | .
COc1cccc(S(=O)(=O)Nc2ccc3c(c2)[C@@H]2C[C@@H](CC(=O)NCc4ccc(Cl)cc4)O[C@@H](CO)[C@@H]2O3)c1 | 55.2 | . | . | . | 75.1! | .
CCSC(=S)c1c(C)[nH]n(-c2ccccc2)c1=O | . | . | . | . | . | -43.2
c1ccc(-c2[nH]ncc2CN2CCN(Cc3ccc4c(c3)OCO4)CC2)cc1 | . | . | . | . | . | -47
CC(=O)N1[C@@H]2c3cccc(=O)n3C[C@@H]2[C@@H](CO)[C@@H]1C(=O)NCc1ccc(F)cc1 | . | / | . | . | . | .
C[C@H]1CCCCO[C@@H](CN(C)Cc2ccc(C(F)(F)F)cc2)[C@@H](C)CN([C@@H](C)CO)C(=O)c2cc(NC(=O)c3ccccc3)ccc2O1 | . | . | . | . | 87.3 | .
C[C@@H]1CCCCO[C@H](CN(C)S(=O)(=O)c2ccc(F)cc2)[C@@H](C)CN([C@@H](C)CO)C(=O)c2cc(NC(=O)CCCN(C)C)ccc2O1 | . | . | . | . | . | .
CCOc1cccc(/C=N/NC(=S)Nc2ccccc2[N+](=O)[O-])c1O | . | . | 83 | . | . | .
N#Cc1ccc(-c2ccc3c(c2)[C@@H]2[C@@H](CCN2Cc2ccc4c(c2)OCO4)[C@@H](CO)N3)cc1 | . | . | . | . | . | .
O=C(Nc1ccccc1)Nc1nc(-c2ccc(Cl)cc2)cs1 | . | . | / | . | . | -18
CNC[C@@H]1OCCCC[C@H](C)Oc2ccc(NC(=O)Nc3cccc4ccccc34)cc2C(=O)N([C@@H](C)CO)C[C@H]1C | . | . | / | / | . | /
c1ccc(-c2ccc(-c3nc(-c4ccccn4)no3)cc2)cc1 | 87 | . | 102 | . | / | .
CC(C)(C)C1CCC(=NOC(=O)c2ccc(F)cc2)CC1 (stereo not drawn) | . | . | . | . | . | -41
COc1ccc(CN2CCC(C)=CC2C)cc1 (stereo not drawn) | . | . | / | . | . | /
COc1ccc(C(CC(=O)Nc2ccccn2)N2Cc3ccccc3C2=O)cc1 (stereo not drawn) | . | 76 | . | . | . | .

Screens (PubChem BioAssay)
